Pf Dd2 inh – Plasmodium falciparum Dd2 growth inhibition; P. falciparum Dd2 growth, SYBR Green, 72 h; hit rate 4.3% among 120,000; AID 1347417; Potency, µM (series often up to 28.9 µM), inactives show at the top dose activity, negative = inhibition, hits mostly inhibitors; active means well fitted inhibition curve with a large enough effect;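 further: plate controls were DMSO vehicle for no effect and reference drug for full effect; nearly all actives have a fitted effect of over 65% in size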
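Readout: SYBR Green fluorescence, 485 nm excitation, 535 nm emission, after ~16 h lysis at 37C. Before that, Dd2-infected red cells (2.5% hematocrit) grew 72 h with compound, 29 uM top final concentration.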
* hit, by the source's call; i = inactive; [ ] = remark or other dose. The sample as a whole holds a higher share of hits than the screen did. Potency means the concentration at half of the fitted maximal effect.

SMILES | Pf Dd2 inh
Cc1cnc(C)c(-c2cc(O)c3c(c2)CNCCO3)n1 | -21.2%
COC(=O)c1c(-c2ccc(Cl)cc2)noc1N1CCN(c2ccc(F)cc2)CC1 | -17.5%
COCC(=O)N1CCC(O)(c2ccccc2)[C@H](N2CCCC2)C1 (some centres not stated) | 16.8%[5.79 µM]
COCc1nc2nccc(-c3ccc4c(c3)OCCCO4)n2n1 | -12.7%
CCOc1ccc(N2CC(c3nc4ccccc4n3CCCOc3ccccc3)CC2=O)cc1 (configuration not stated) | 12.6µM*
O=C(NCC1CCOCC1)Nc1ccc(Cl)cc1 | -8.9%
O=C1NC(=NC2CCCC2)C2(CCN(CC3CC3)CC2)N1c1cc(F)cc(F)c1 | -8.1%
COc1ccccc1N1CCN(C(=O)CSc2nc(C)cc(=O)[nH]2)CC1 | 54.3%
CNC(=O)N1CCCC(Cc2ncc(C)n2C(C)C)C1 (configuration not stated) | -12.3%
COc1cc(C2CC(=O)N(CC(=O)Nc3ccccc3F)c3ccccc3S2)cc(OC)c1OC (configuration not stated) | 3.16µM*
Cc1ncnc(N2CCC(N3CCCC(C(=O)NCc4ccccn4)C3)CC2)c1C (configuration not stated) | -4.1%
O=C(NC1CC1)[C@@H]1CN(Cc2ccc(Cl)cc2F)C[C@H]1CO | 7.94µM*
Cc1ccc(C(=O)N2CCc3nc(C(C)C)nc(-c4ccc(O)cc4)c3C2)cc1 | i
N#Cc1ccc(O[C@@H]2COCC[C@H]2NC(=O)CCn2ccc(=O)[nH]c2=O)cc1 | -7.9%
O=C(NCCC1CCN(C(=O)Nc2ccccc2F)CC1)c1ccco1 | -0.5%
O=C1CCN(S(=O)(=O)c2ccccc2)CCCN(C(=O)c2ccc(Cn3cncn3)o2)CCN1 | -1.8%
COc1ccc(N(Cc2cccs2)C(=O)c2ccc(OC)c(Cl)c2)cc1 | 3.4%
COc1ccc(C(=O)/C=C/c2cn(CC(O)CN(CC(C)C)CC(C)C)c3ccccc23)cc1 (configuration not stated) | 3.16µM*
CCN1C(=O)CN(C(=O)c2ccc(OC)nc2)CC12CCOCC2 | -3.9%
CCOc1ccccc1C(=O)Nc1ccc2nc(N(CC)CC)cc(C)c2c1 | -7.1%
COc1ccc(NC(=O)N2CCN(Cc3nc4ccc(C)cc4o3)CC2)cc1OC | 29.5%
N#Cc1ccccc1CN1CC[C@@H]2C(=O)NCCCCCCN(Cc3ccncc3)[C@@H]2C1 | -47.2%
Cc1ncccc1OCC1CN(Cc2cccc(C(F)(F)F)c2)C(=O)c2c(ccnc2-c2ccc(OCC(=O)O)cc2)O1 (configuration not stated) | -3.8%
COc1ccc2nc([C@H]3CCN(C4CCCCC4)C3)[nH]c2c1 | -6.4%[44.1 µM]
Cc1nn(-c2ccccc2)c2nc(C3CC3)cc(C(=O)Nc3cccc(F)c3)c12 | 10µM*
SMILES | Pf Dd2 inh
O=C1NCCN1C1CCN(S(=O)(=O)c2ccccc2)CC1 | 21.5%
CCOC(=O)c1c(C)oc2nc(C)nc(N3CCN(c4cccc(C(F)(F)F)c4)CC3)c12 | 10µM*
CCOC(=O)Cn1c(=O)n(-c2ccccc2OC)c2nc(-c3ccccc3C)nc(C(N)=O)c21 | 10µM*
COc1cccc(-c2cc(-c3cccs3)nc3c(C)noc23)c1 | i
CC(C)(C)CN1CCOC[C@H]1c1ncc(-c2ccccc2)[nH]1 | i
COc1ccc(-c2cc(N3CCCC(NC(=O)C4CCN(C(C)=O)CC4)C3)n[nH]2)cc1 (configuration not stated) | -21.2%
COc1cc(Cl)c(C)cc1NC(=O)C1CCCN(c2ncnc3onc(-c4ccc(F)cc4)c23)C1 (configuration not stated) | 11.2µM*
Cc1cccc(OCCCn2c(CCNC(=O)C3CCCCC3)nc3ccccc32)c1 | 14.1µM*
COc1cccc(N2C(=O)NC(=NC3CCCCC3)C23CCN(Cc2ccccc2)C3)c1 (configuration not stated) | 40.1%
COc1ccccc1N1CCN(C(=O)CCS(=O)(=O)c2cc(Br)cc3c2N(C(C)=O)CC3)CC1 | i
C[C@@H](NC(=O)C1CCOCC1)c1onc(-c2ccc(Cl)cc2)c1C(=O)O | 24.7%[44.1 µM]
Cc1ccc(NC(=O)N2CCN(c3nnc(C)c4c(C)n(-c5ccccc5)nc34)CC2)c(Cl)c1 | 62.6%
Cc1nc2cc(C(=O)NC3CCCCCC3)ccc2n1-c1ccc(Br)cc1 | 18.4%
O=C1CS(=O)(=O)C2(C(=O)N(Cc3ccccc3Cl)c3ccccc32)N1c1ccc(F)cc1 (configuration not stated) | 5.62µM*
COCCNc1ncccc1-c1noc([C@@H]2CCCN2Cc2cc(OC)c(OC)c(OC)c2)n1 | -1.5%
O=C(Cn1ccn2nc(-c3ccccc3)c(CO)c2c1=O)NCc1ccc2c(c1)OCO2 | 4.5%
CS(=O)(=O)N1CCC(CC(=O)Nc2cccc(F)c2)C1 (configuration not stated) | 9.7%
COCCNC(=O)[C@H]1C[C@H](Oc2ccccc2)CN1C(=O)NC(C)C | 10.6%
CNC(=O)[C@@H]1CN(C(=O)CCc2ccccc2OC)C[C@H]1CO | -3.8%
COC[C@@H]1CN(C(=O)CCc2c(C)nn(C)c2C)C[C@H]1c1ccccn1 | i
CCCNC(=O)N1CCC(c2noc(COc3ccc(F)cc3)n2)C1 (configuration not stated) | -28.6%
Cc1cc(C)c(NC(=O)CN2C(=O)C3(SCC(=O)N3c3ccc(F)cc3)c3ccccc32)c(C)c1 (configuration not stated) | 10µM*
O=C(Cn1nc2c(cc1=O)CCCC2)Nc1nc2c(s1)CCCCC2 | -7.2%
CCN(Cc1ccccc1)Cc1c(O)ccc2c(=O)c(-c3ccccc3Cl)c(C(F)(F)F)oc12 | 8.91µM*
NCCn1cc(C(=O)N2CCC(c3n[nH]c(=O)n3-c3ccccc3)CC2)nn1 | -17.9%
SMILES | Pf Dd2 inh
Cc1cc(C)n(CC(=O)N2CCCCCNC(=O)CC2c2ccccc2)n1 (configuration not stated) | 12.6%
CN1C(=O)C(c2ccccc2)CC12CCN(C(=O)c1ccc(F)cc1)CC2 (configuration not stated) | 5.6%
Cc1ccccc1NC(=O)c1c(C)oc2ccc(O)c(CN(C)Cc3ccccc3)c12 | 1.12µM*
Cn1cccc1C(=O)N1CCC(N2CC3CC(C2)[C@H]2CCCC(=O)N2C3)CC1 (some centres not stated) | 1.3%
Cn1cnc(C(=O)N2C[C@@H](COCC3CC3)[C@H](c3ccccn3)C2)c1 | 38.8%
COC1C(=O)N(C2CCN(S(=O)(=O)C(C)C)CC2)C12CCOCC2 (configuration not stated) | 8.9%
CN1CC(=O)N(c2ccccc2F)Cc2c(NC3CCC3)ncnc21 | 20.5%
C[C@]1(CO)[C@H]2Cc3sc(NC(=O)c4ccc(F)cc4)nc3[C@@H](CC(=O)O)[C@]2(C)CC[C@H]1O | -23.9%
COc1ccc(N2CCN(C(=O)c3cn(C4CCCCC4)c(=O)c4c3c3ccccc3n4C)CC2)cc1 | 5.01µM*
CN1CCC2(CC1)CN(C(=O)c1cncc(Br)c1)Cc1ccccc1O2 | -3.3%
CCn1c(C2CCCN(C(=O)c3nnn(Cc4ccccc4)c3C)C2)n[nH]c1=O (configuration not stated) | 13.3%

Assay outcomes (PubChem)
